The results in this text go back to PubChem BioAssay (NCI).

Among the test systems are EKVX NSCLC; SN12C renal; UO-31 renal; ACHN renal; CAKI-1 renal; A498 renal; CCRF-CEM leukemia; MOLT-4 leukemia; SR leukemia; RPMI-8226 leukemia; OVCAR-8 ovarian; OVCAR-5 ovarian; OVCAR-4 ovarian; SK-OV-3 ovarian; IGROV1 ovarian; OVCAR-3 ovarian; HS 578T breast; NCI/ADR-RES ovarian; T-47D breast.
Common to all, as to test: NCI-60 one-dose screen, 48 h (100 = growth as untreated, 0 = no growth, -100 = all killed)
Details in all cases: 10 µM unless noted

Compounds without any hit were thinned out: in the full panel of roughly 83,000, 20% have a hit.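 Step 1: grow cells in 96-well plates. Step 2: add test compound at a single concentration. Step 3: incubate 48 h. Step 4: record percent growth.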 A number with no mark means an inactive call. The source made the active and inactive calls. The calls were made as follows: active = growth percent below 10; inactive = the rest.

`CC(=O)Nc1cc(F)cc(-c2ccc3[nH]cc(-c4ccccc4)c3n2)c1`: the growth in the test on EKVX NSCLC is 43.7%; in the test with SN12C renal it was 32.7%; in the test on UO-31 renal it was 10.1%; in the test on ACHN renal, 15.9%; in the test with CAKI-1 renal, -37.1% (active); with A498 renal, -20.1% (active). Moreover, the growth in the test with CCRF-CEM leukemia was 16.9%; in the test on MOLT-4 leukemia it was 9.24% (active); in the test on SR leukemia, -1.91% (active); with RPMI-8226 leukemia, 5.72% (active); in the test on OVCAR-8 ovarian, 34%; in the test on OVCAR-5 ovarian, 27.4%. Also, the growth in the test on OVCAR-4 ovarian was 42.4%; in the test on SK-OV-3 ovarian it was 13.6%; in the test with IGROV1 ovarian, 25.7%; in the test on OVCAR-3 ovarian, 32.5%; with HS 578T breast it was 10.5%; in the test with NCI/ADR-RES ovarian, 33.5%. In the test with T-47D breast, the growth is 26.8%.
As for `OC1CCN(CCCOc2c3ccccc3nc3c2oc2ccccc23)CC1`, the growth was -13.7% (active) in the test with EKVX NSCLC; -1.2% (active) with SN12C renal; -34.4% (active) in the test with UO-31 renal; -39% (active) in the test on ACHN renal; -36.7% (active) in the test with CAKI-1 renal; -78.8% (active) in the test with A498 renal. In addition, the growth in the test with CCRF-CEM leukemia was 6.02% (active); in the test with MOLT-4 leukemia, 3.82% (active); with RPMI-8226 leukemia it was -24% (active); in the test with OVCAR-8 ovarian, -44.9% (active); in the test on OVCAR-5 ovarian, -8.63% (active); in the test with OVCAR-4 ovarian it was 4.9% (active). Also, the growth with SK-OV-3 ovarian is -10.8% (active); in the test on IGROV1 ovarian it was -37.2% (active); in the test on OVCAR-3 ovarian, -18.7% (active); with HS 578T breast, 8.94% (active); with NCI/ADR-RES ovarian, -17.9% (active); in the test on T-47D breast, 1.32% (active).
Consider `Clc1ccc2c(NCCCN3CCOCC3)c3oc4ccc(Cl)cc4c3nc2c1`, for which the growth was 65.3% in the test with EKVX NSCLC; 40% in the test on SN12C renal; 32.2% with UO-31 renal; 12.1% in the test on ACHN renal; 21.6% in the test with CAKI-1 renal; 49.7% in the test with A498 renal. Moreover, the growth with CCRF-CEM leukemia is 48.9%; in the test with MOLT-4 leukemia it was 15.4%; in the test with SR leukemia it was 1.24% (active); with RPMI-8226 leukemia, 67.8%; with OVCAR-8 ovarian it was 35.6%; in the test with OVCAR-5 ovarian, 47.4%. Besides, the growth in the test on OVCAR-4 ovarian was 87.4%; in the test on SK-OV-3 ovarian, 89.3%; with IGROV1 ovarian it was 42.9%; with OVCAR-3 ovarian it was 104%; in the test on HS 578T breast it was 84%; in the test with NCI/ADR-RES ovarian, 42.5%. In the test on T-47D breast, the growth was 91.4%.
Consider `NC(=O)c1cc(-c2ccc3ncnc(N4CCc5cc(F)c(Cl)cc54)c3c2)cnc1N`, for which the growth in the test on EKVX NSCLC was 13.6%; with SN12C renal it was 23.4%; with UO-31 renal it was 22.3%; in the test with ACHN renal, 23.1%; with CAKI-1 renal, 19.9%; in the test on A498 renal, -68.3% (active). For the same compound, the growth with CCRF-CEM leukemia was 21%; in the test on MOLT-4 leukemia, -11.8% (active); with SR leukemia it was 18.5%; with RPMI-8226 leukemia, -8.02% (active); in the test with OVCAR-8 ovarian, 32.8%; in the test on OVCAR-5 ovarian, 36.5%. Also, the growth is 10.4% in the test with OVCAR-4 ovarian; 35.9% with SK-OV-3 ovarian; -41.2% (active) in the test on IGROV1 ovarian; 1.86% (active) in the test on OVCAR-3 ovarian; -7.69% (active) in the test on HS 578T breast; 60.2% in the test on NCI/ADR-RES ovarian. Further, the growth in the test with T-47D breast is 0.0054% (active).
Turning to `Cc1ccc2ccc3ccc(C)nc3c2n1.Cc1ccc2ccc3ccc(C)nc3c2n1.Oc1c(Cl)cc(Cl)c2ccc(CN3CCCCC3)nc12.[Ru]`, the growth with EKVX NSCLC is -64.9% (active); in the test on SN12C renal, -64.9% (active); in the test on UO-31 renal it was -89.8% (active); in the test on ACHN renal it was -95.6% (active); with CAKI-1 renal it was -77.7% (active); with A498 renal, -88.7% (active). Also, the growth in the test with CCRF-CEM leukemia is -47.9% (active); with MOLT-4 leukemia, -52.7% (active); with RPMI-8226 leukemia, -46% (active); in the test on OVCAR-8 ovarian, -75.4% (active); in the test on OVCAR-5 ovarian, -72% (active); with OVCAR-4 ovarian, -45.8% (active). For the same compound, the growth is -72.6% (active) in the test with SK-OV-3 ovarian; -58.4% (active) in the test on IGROV1 ovarian; -95.3% (active) with OVCAR-3 ovarian; -42.4% (active) in the test on HS 578T breast; -24.4% (active) in the test with NCI/ADR-RES ovarian; -55.8% (active) with T-47D breast.
`CS(=O)(=O)c1ccc(-c2nc3ccccn3c2/C=N/Nc2nc(-c3ccc(Br)cc3)cs2)cc1`: the growth in the test with EKVX NSCLC was 97.8%; with SN12C renal it was 103%; with UO-31 renal it was 84.8%; in the test on ACHN renal it was 103%; in the test with CAKI-1 renal, 96.9%; with A498 renal it was 78%. In addition, the growth in the test on CCRF-CEM leukemia is 90.8%; in the test on MOLT-4 leukemia, 94%; in the test on SR leukemia, 95.1%; in the test on RPMI-8226 leukemia, 94.1%; in the test with OVCAR-8 ovarian it was 99.1%; in the test on OVCAR-5 ovarian it was 110%. In addition, the growth in the test on OVCAR-4 ovarian was 107%; in the test with SK-OV-3 ovarian it was 140%; in the test with IGROV1 ovarian, 111%; in the test with OVCAR-3 ovarian, 139%; with HS 578T breast it was 112%; in the test with NCI/ADR-RES ovarian, 107%. Also, the growth in the test with T-47D breast was 94%.
For the compound `OC1CCN(CCCOc2c3ccc(Cl)cc3nc3c2oc2ccc(Cl)cc23)CC1`, the growth in the test with EKVX NSCLC was 34.7%; with SN12C renal, 23.2%; with UO-31 renal, 7.4% (active); in the test on ACHN renal it was -98.4% (active); in the test on CAKI-1 renal, 3.71% (active); with A498 renal, -7.6% (active). Moreover, the growth with CCRF-CEM leukemia is -28.8% (active); in the test with MOLT-4 leukemia, 0.17% (active); in the test with SR leukemia it was -39.3% (active); in the test on RPMI-8226 leukemia, -8.79% (active); in the test with OVCAR-8 ovarian, 27.7%; in the test on OVCAR-5 ovarian, -28.1% (active). For the same compound, the growth in the test with OVCAR-4 ovarian is 55%; in the test with SK-OV-3 ovarian, 50.8%; with IGROV1 ovarian, 9.03% (active); with OVCAR-3 ovarian it was 46.5%; in the test with HS 578T breast it was 20.5%; in the test on NCI/ADR-RES ovarian it was 32.4%. The growth in the test on T-47D breast is 52.3%.
On to `O=C(O)CCCCCN1C(=O)/C(=C/c2ccc(O)c(O)c2)SC1=S`, for which the growth was 97% in the test on EKVX NSCLC; 98.5% in the test with SN12C renal; 90.4% in the test with UO-31 renal; 109% in the test with ACHN renal; 102% with CAKI-1 renal; 101% in the test with A498 renal. In addition, the growth in the test on CCRF-CEM leukemia was 105%; with MOLT-4 leukemia it was 106%; in the test with RPMI-8226 leukemia it was 111%; in the test on OVCAR-8 ovarian, 103%; in the test on OVCAR-5 ovarian, 108%; with OVCAR-4 ovarian it was 101%. In addition, the growth in the test on SK-OV-3 ovarian is 124%; with IGROV1 ovarian it was 106%; with OVCAR-3 ovarian it was 108%; in the test on HS 578T breast it was 99.6%; in the test on NCI/ADR-RES ovarian, 104%; with T-47D breast, 98%.
